From PubChem
Cav3 T inh: Cav3.2 calcium influx blockers – cell-based, Fluo-4 calcium fluorescence, FDSS, MLSMR library, primary screen; AID 449739, 2010; Cav3.2-expressing cells; stronger effect = lower value; Voltage-dependent T-type calcium channel subunit alpha-1H (Homo sapiens), O95180; hit rate 4% among 100,000; B-score at 10 µM;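 active means single-dose well whose peak fluorescence ratio is a statistical outlier from its plate by either plate-standardised score or position-corrected B-score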
PostGolgi yeast: phenotypic screen on post-Golgi transport, primary screen. inhibition, % at 10 µM. post-Golgi transport phenotypic cell assay. hit rate 0.9% among 98,000;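 further: yeast cells grown in 1536-well plates; yeast grown about 18 h at 30C before absorbance read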
hDAT+cocaine: changed hDAT dopamine uptake under cocaine IC80, either direction, primary screen, cocaine antagonist project, cell-based, LLC-PK1 hDAT, [14C]-dopamine uptake, MLSMR; LLC-PK1 hDAT cells, [14C]-dopamine uptake with cocaine IC80; actives deviate in either direction; B-score at 10 µM; hit rate 1.3% among 110,000; AID 449768, 2010;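 active means Z score or B-score, a plate-position-corrected score, falls beyond the plate's 99.7% confidence bounds, in either direction; inactive means both scores lie inside the 99.7% bounds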;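 further: scored against the spread of the other compound wells on the same plate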
PostGolgi ctrl: growth inhibition of yeast control strain, primary screen, counter-screen for post-Golgi transport modulator project | efflux-deficient yeast background strain, growth absorbance A615, 16 h | inhibition, % at 10 µM | hit rate 5% among 98,000 | AID 738, 2007
PLAP act: PLAP enzyme activators, biochemical, luminescence, HTS; Alkaline phosphatase, placental type (Homo sapiens), P05187; purified PLAP enzyme, luminescent substrate read-out; stronger effect = higher value; activation fold at 20 µM; hit rate 1.2% among 96,000; in the data active means activation fold above about 2
Numbers without * were called inactive; · = no result shown. Hits are enriched below; roughly 9.6% of the tested compounds scored in any of these assays. Unless noted, no stated cut-off is given here; in the data, active means inhibition above about 30%; inactive means the rest.

SMILES	Cav3 T inh	PostGolgi yeast	hDAT+cocaine	PostGolgi ctrl	PLAP act
Cn1ccnc1C(=O)c1cc(=O)c2ccccc2o1	0.26	-1	-0.2	-1	1.1
CCCc1cc(=O)oc2c3c(c4c(c12)OC(C)(C)C=C4)OC(C)C(C)C3O (stereo not given)	-6.8*	·	-0.025	·	·
COc1ccc(C)cc1NS(=O)(=O)c1cc(C)ccc1C	-0.53	-2	-0.53	23	0.9
Nc1c(S(=O)(=O)c2ccccc2)c2nc3ccccc3nc2n1Cc1ccco1	-2.3	-22	1.5	30*	0.9
Cc1ccc(S(=O)(=O)c2c(N)n(Cc3ccco3)c3nc4ccccc4nc23)cc1C	-2.7	-1	1.9	6	1.5
O=C(NC(C(=O)c1ccccc1)N1CCOCC1)c1cccs1 (stereo not given)	·	5	-0.092	33*	1.4
CSc1cccc(NS(=O)(=O)c2ccc3c(c2)oc(=O)n3C)c1	-1.6	-10	0.82	-3	1.3
CC1=C([N+](=O)[O-])C(c2ccccc2)C2=C(N1)c1ccccc1C2=O (stereo not given)	-3.8*	5	0.16	7	1
CC(=O)Nc1cc2c(cc1C(=O)c1ccc(C)cc1)OCCO2	-5.2*	1	-0.36	5	1.1
CC(C)NC(=O)C1(O)c2ccccc2NC(=O)N1c1ccc(Cl)c(Cl)c1 (stereo not given)	-0.5	19	0.93	15	0.9
CCOC(=O)CSc1nc(C(C)(C)C)cc(C(F)(F)F)c1C#N	0.13	1	-0.53	13	0.9
CC(=O)Nc1ccc(S(=O)(=O)NCCN2CCOCC2)cc1	-1.6	-1	-0.46	0	0.9
Cc1ccc(C)n1-n1cnc2sc3c(c2c1=O)CCCCC3	-0.17	2	-0.083	13	1.2
COCCNC(=O)CSc1nc(-c2ccccc2)cs1	1.2	12	-0.53	4	1
Cc1nc(C)c(C(=O)C2=C(O)C(=O)N(CCCN(C)C)C2c2ccco2)s1 (stereo not given)	·	·	·	·	1
O=S(=O)(Nc1ccc(O)c(Sc2nc3ccccc3s2)c1)c1ccc(Cl)cc1	·	37*	·	28	0.9
CCOC(=O)C1CCN(C(c2cc3ccc(C)c(C)c3[nH]c2=O)c2nnnn2C2CCCCC2)CC1 (stereo not given)	-2.2	13	0.17	4	1.6
CCC(CC)C(=O)NCCc1ccc(OC)c(OC)c1	0.059	-2	-0.92	2	1
O=C(CSc1oc(-c2ccco2)nc1S(=O)(=O)c1ccc(Cl)cc1)NCC1CCCO1 (stereo not given)	-0.18	37*	-0.9	11	1.7
O=C(c1n[nH]c(=O)c2ccccc12)N1CCN(c2ccccc2Cl)CC1	-1.5	-2	-0.23	50*	1
O/C(=C\Sc1nnc(Cc2ccccc2)o1)c1ccc(F)cc1	-0.043	-18	-0.072	-1	1.1
C/C(=N\OC(=O)NC(C)C)c1sc(-c2ccccc2)nc1C	-0.71	-3	0.5	18	1
O=C(C1CC1)N1CCc2cc(Br)cc(S(=O)(=O)NCC3COc4ccccc4O3)c21 (stereo not given)	-4.1*	9	0.02	13	1.4
Cc1oc2c(c1C(=O)c1ccccc1)C(=O)C(=O)c1ccccc1-2	-5.1	27	-2.3	43*	0.9
Cc1cccc(NC(=S)N/N=C/c2ccc([N+](=O)[O-])s2)c1	0.58	44*	0.36	96*	0.9
SMILES	Cav3 T inh	PostGolgi yeast	hDAT+cocaine	PostGolgi ctrl	PLAP act
CCOC(=O)Cn1nnnc1C(CC)N(Cc1cccs1)Cc1cc2ccc(OC)cc2[nH]c1=O (stereo not given)	-3.7*	-9	0.76	13	1.3
O=[N+]([O-])c1cc(/C=N/N2CCN(C3c4ccccc4-c4ccccc43)CC2)ccc1Cl	-0.14	1	0.59	7	1
CCN(C(N)=S)c1ccccc1	-0.98	-6	-0.34	21	1
CCn1c2ccccc2c2cc(/C=N/n3cnnc3)ccc21	1.6	10	0.0085	42*	1.5
CC(c1ccco1)N(C(=O)C12CC3(C)CC(C)(CC(C)(C3)C1)C2)c1ccccn1 (stereo not given)	-0.44	3	·	6	1.1
CCOC(=O)c1c(NC(=O)CSc2nnc(Cc3ccccc3)o2)sc(C)c1C	-4.5*	·	0.62	·	·
O=c1c2ccccc2oc2nc(-c3ccco3)n(Cc3ccccc3)c(=O)c12	0.45	-3	-0.39	9	1
O=S(=O)(c1ccccc1C(F)(F)F)N1CCC(n2cnc3ccccc32)CC1	-0.86	24	2.7*	8	1.6
Cc1ccc(Cn2nc(C)c3cc(C(=O)OCC(N)=O)sc32)cc1	-1.1	-7	-1.7	-3	0.8
O=C(Nc1ccc(S(=O)(=O)N2CCCC2)cc1)C1COc2ccccc2O1 (stereo not given)	-1.2	-2	-0.11	12	·
COc1ccc(/C=C\C(=O)CC(O)(c2ccccc2)C(F)(F)F)cc1 (stereo not given)	-2.4	-4	0.35	38*	0.7
CSc1nsc(/C=C/Nc2ccc(Cl)cc2)c1C#N	-0.42	-1	2.6*	14	1
Cc1cccc(OCCOc2ccc(/C=N/NC(=O)Cc3nnc(N)s3)cc2)c1	0.89	-17	0.011	-6	1
Fc1ccc(N2CCN(C(c3cccs3)c3nnnn3CCc3ccccc3)CC2)cc1 (stereo not given)	-3	12	0.43	37*	·
CC(C)[C@H]1COCCS(=O)(=O)N1Cc1ccccc1	0.97	·	-0.33	·	·
Nc1[nH]nc2nc(N3CCCC3)nc(-c3ccccc3)c12	0.17	11	0.52	8	2*
O=C(O)C1C2C=CC(O2)C1C(=O)NCCCn1ccnc1 (stereo not given)	0.38	-5	-1.1	-2	1.1
O=c1cc(O)nc(SCc2ccc(Cl)cc2)[nH]1	-6.9*	2	0.86	2	1.2
Cc1ccc(-n2ncc(C(=O)NCc3ccc4c(c3)OCO4)c2NC(=O)c2ccco2)cc1C	-6.2*	3	0.41	-4	1.4
Nc1nncn1C(=O)c1cccs1	-0.82	9	2.8*	2	1
CCOc1ccc(C/C(N)=N/n2cnnc2)cc1	0.56	14	-1.1	4	0.8
O=C(CNCC1CCCCC1)Nc1ccccc1N1CCCCC1	-7.1*	2	0.13	18	1.3
Cc1ccc(NC(=O)CSCC(N)=O)cc1C	0.58	4	1.1	-6	0.9
O=C(CSc1ncnc2c1oc1ccccc12)N1CCc2ccccc2C1	·	·	·	·	0.9
